Laboratory results from PubChem BioAssay AID1259312 (Keith Lab, Institute of Cancer Science, University of …, 2017).
Out of some 4,500 compounds screened, about 200 (4.4%) were called active. The list comes from a sample in which actives are over-represented; it also holds similar structures and randomly drawn compounds. Unmarked numbers belong to inactive results.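 The calls were made as follows: active = cell survival measured by absorbance rises more than 2.5-fold over infected cells without compound; inactive = the rest.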

Experiment: survival after telomere uncapping, modulators, primary screen, cell-based (AID 1259312);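 also: virus expresses mutant telomerase RNA that uncaps telomeres and kills cells; compound added 2 days after infection so exposure lasts 3 days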
Conditions: HCT116 + Ad-hTR-mut, MTT, 5 d; at 10 µM, stronger effect = higher value

Row | Structure (SMILES) | fold change
1 | CCOC(=O)/C(C#N)=C/Nc1ccsn1 | 2.1
2 | Cc1cc(C)n(-c2nc(N3CCOCC3)nc(N3CCOCC3)n2)n1 | 1.04
3 | O=C1C=CC(=O)N1c1ccc(Cl)c(Cl)c1 | -1.48
4 | N#CCN(CC#N)C(=O)c1ccco1 | -1.86
5 | O=[N+]([O-])c1cccc(N2Cc3ccccc3C2)c1 | -1.27
6 | N#CC1=C(N)n2c(s/c(=C\c3ccc(O)cc3)c2=O)=C(C#N)C1c1ccc(O)cc1 (stereo not drawn) | -3
7 | NC(=O)NC(CCCN=C(N)N)C(=O)O (stereo not drawn) | -1.65
8 | O=[N+]([O-])c1ccc(N=Cc2cc(Br)cc(Br)c2O)c(O)c1 | inactive
9 | O=c1nc(N2CCOCC2)nc(Nc2ccccc2)[nH]1 | active
10 | O=C(O)C1=C/C(=C(/c2ccccc2)c2cc(C(=O)O)c(O)c3ccccc23)c2ccccc2C1=O | 1.42
11 | CN1C(=O)COc2ccc(S(=O)(=O)N3CCOCC3)cc21 | -1.01
12 | CCCCCCCCCCCCCCC(CC(=O)O)C(=O)O (stereo not drawn) | 2.88 (active)
13 | O=S(=O)(c1ccccc1)N1CCc2ccccc21 | -1.19
14 | CC(=O)OC[C@H]1O[C@@H](n2cc(C)c(=O)[nH]c2=O)C[C@@H]1OC(C)=O | -1.48
15 | N#CC1=C(N)Oc2ccc(N)cc2C1c1cccnc1 (stereo not drawn) | 2.15
16 | N#CC1=C(N)N(Cc2ccccc2)C2=C(COC/C2=C/c2cccnc2)C1c1cccnc1 (stereo not drawn) | 2.64 (active)
17 | c1ccc(CC2COC(C3=N[C@@H](Cc4ccccc4)CO3)=N2)cc1 (stereo partly drawn) | 1.27
18 | CS(=O)(=O)Nc1cccc(Cl)c1Cl | -1.31
19 | S=c1n(CN2CCOCC2)nnn1-c1ccccc1 | 4.24 (active)
20 | CC(N)c1nc(-c2cccnc2)no1 (stereo not drawn) | -2.47
21 | CC(=O)OC1CCC2(C)C(=CCC3C2CCC2(C)C3CC3OC32[C@H](C)OC(C)=O)C1 (stereo partly drawn) | 4.11 (active)
22 | COC(=O)CCC(C)C1CCC2C3C(C[C@H](O)C12C)C1(C)CC[C@@H](O)CC1C[C@H]3O (stereo partly drawn) | 4.26 (active)
23 | Cc1nnc(SCC(=O)Nc2sc3c(c2C#N)CCC3)s1 | -1.54
24 | O=C(Nc1ccc(I)cc1)C1CCCN1C(=O)c1cccs1 (stereo not drawn) | 1.51
25 | N=C1S/C(=C/c2cn[nH]c2-c2ccc(F)cc2)C(=O)N1c1nonc1N | -1.44
26 | NC(=O)c1no[n+]([O-])c1C(N)=O | -1.25

Row | Structure (SMILES) | fold change
27 | COc1cccc(OC)c1-c1noc(CSc2nc3ccccc3o2)n1 | -1.15
28 | O=C1c2ccccc2NC2(C(=O)Nc3ccccc32)N1CCOc1ccccc1 (stereo not drawn) | 1.15
29 | N#C/C(=C\c1ccc2c(c1)OCO2)c1ccccn1 | -2.23
30 | COCCCN1C(=O)/C(=C/c2cccs2)SC1=S | -1.09
31 | COC1OC(COC(c2ccccc2)(c2ccccc2)c2ccccc2)C(O)C(O)C1O (stereo not drawn) | 2.72 (active)
32 | COc1cc(NS(=O)(=O)c2ccc(N)cc2)nc(OC)n1 | 3.06 (active)
33 | NC[C@@H]1O[C@H](O[C@H]2[C@@H](O)[C@H](O[C@@H]3[C@@H](O)[C@H](N)C[C@H](N)[C@H]3O[C@H]3O[C@H](CN)[C@@H](O)[C@H](O)[C@H]3N)O[C@@H]2CO)[C@H](N)[C@@H](O)[C@@H]1O | -1.27
34 | Cc1cccc(NS(=O)(=O)c2cc(Cl)ccc2Cl)n1 | 1.41
35 | Cc1[nH]nc2c1C(c1ccncc1)C(C#N)=C(N)O2 (stereo not drawn) | 2.49
36 | O=C(C[n+]1ccccc1)c1cccs1 | 4.15 (active)
37 | N#Cc1c(N)nc2c(c1-c1cccnc1)CCCCC2 | -6.99
38 | O=[N+]([O-])c1cc(Cl)ccc1N1CCOCC1 | -1.07
39 | CC(=O)C(C(C)=O)=C1OC(=O)c2ccccc21 | 1.3
40 | COc1cc(N=Cc2cc(Cl)cc(Cl)c2O)c(OC)cc1Cl | inactive
41 | Oc1c(Br)cc(Br)cc1C=Nc1cc(Cl)ccc1Cl | inactive
42 | Cc1[nH][nH]c(=O)c1C(c1ccncc1)C(C#N)C#N (stereo not drawn) | 3.56 (active)
43 | O=C(O)C1=NN(c2ccc(S(=O)(=O)O)cc2)C(=O)C1 | 1.74
44 | N#Cc1sc2nc3c(cc2c1N)CCCC3 | 1.19
45 | O=C(c1ccc(COc2ccc(Cl)cc2Cl)o1)n1cc(Br)cn1 | -1.16
46 | CNc1oc(/C=C/c2ccccc2)nc1S(=O)(=O)c1ccc(Cl)cc1 | -1.12
47 | COc1ccc(OC)c(NS(=O)(=O)c2cc(Cl)ccc2Cl)c1 | 1.1
48 | COc1cc2c(cc1N)OCO2 | -1.08
49 | Oc1ccc2ccccc2c1/C=N/c1ccccn1 | active
50 | CN1CCN(S(=O)(=O)c2ccc(Br)cc2)CC1 | 3.8 (active)
51 | CS(=O)(=O)Nc1ccc(F)cc1F | -1.21
52 | CCN(CC)CCCN1c2ccccc2Sc2ccc(C(F)(F)F)cc21 | 5.26 (active)

Row | Structure (SMILES) | fold change
53 | O=C1c2ccc([N+](=O)[O-])cc2C(=O)N1Cc1nc2ccccc2c(=O)o1 | -5.24
54 | O=[N+]([O-])c1ccc(Cl)cc1NCCO | 2.39
55 | Cc1[nH]nc2c1C1(CCCCC1)C(C#N)=C(N)O2 | -1.09
56 | CCCCCCC1(C)OCO/C1=C\C[N+](C)(C)C (stereo not drawn) | -1.62
57 | CS(=O)(=O)Nc1ccc(Br)cn1 | -1.27
58 | Cc1ccc(-c2noc(COc3ccc4c(c3)OCO4)n2)cc1 | 1.5
59 | CCOC(=O)CC[C@@H](C)[C@H]1CC[C@H]2[C@@H]3[C@H](O)C[C@@H]4C[C@H](O)CC[C@]4(C)[C@H]3C[C@H](O)[C@]12C | -1.19
60 | O=S(=O)(c1ccc(Cl)cc1)N1CCOC1C(Cl)(Cl)Cl (stereo not drawn) | -2.17
61 | OC[C@@H]1O[C@H](O[C@H]2O[C@H](CO[C@H]3O[C@H](CO)[C@H](O)[C@H](O)[C@H]3O)[C@@H](O)[C@H](O)[C@H]2O)[C@H](O)[C@H]1O | 2.81 (active)
62 | N#CC1Cc2cc([N+](=O)[O-])ccc2-c2cc(Cl)cc(Cl)c21 (stereo not drawn) | -3.59
63 | CN1CCC2(CC1)C(C#N)=C(O)NC1=C2C(=O)CC(C)(C)C1 | -1.33
64 | CC(C)CC(=O)NC1CCCCCC1 | -1.5
65 | CN(C)c1ccc(C=Nc2ccc3[nH]c(=O)[nH]c3c2)cc1[N+](=O)[O-] | -1.64
66 | Cc1cc(C)c2c(c1)-c1c(ssc1=S)C(C)(C)N2C(=O)c1ccccc1 | -2.03
67 | Nc1nnc(SCc2ccc(Cl)cc2Cl)s1 | 1.92
68 | O=[N+]([O-])c1ccccc1S(=O)(=O)n1cnc2ccccc21 | 3.82 (active)
69 | CCCCOC1CC[C@@]2(C)C(=CC[C@H]3[C@@H]4CC[C@H]([C@H](C)CCCC(C)C)[C@@]4(C)CC[C@@H]32)C1 (stereo partly drawn) | -1.1
70 | CCOC(=O)C1CCN(C(=O)N2CCOCC2)CC1 | -1.12
71 | O=C(O)Cn1cc([N+](=O)[O-])cn1 | 2.02
72 | CC1=C/C(=C(\c2cc(C)c(O)cc2C)c2ccccc2S(=O)(=O)O)C(C)=CC1=O | inactive
73 | Clc1ccc(N=Cc2cccs2)cc1 | 1.21
74 | c1csc(CNc2ccc(NCc3cccs3)cc2)c1 | 1.24
75 | O=C(COc1ccc(Br)cc1)NCC1CCCO1 (stereo not drawn) | -1.54
76 | CC(=O)OC1CCC2(C)C(=CCC3C2CC[C@]2(C)C(C(C)=O)CCC32)C1 (stereo partly drawn) | 1.32
77 | CC(C(=O)Nn1cnnc1)N1C(=O)c2ccccc2C1=O (stereo not drawn) | -8.91
78 | Cn1nnnc1SCC(=O)Nc1ccc(F)c(Cl)c1 | -2.05

Row | Structure (SMILES) | fold change
79 | O=C(O)CN(CP(=O)(O)O)CP(=O)(O)O | -4.38
80 | O=[N+]([O-])c1ccc(O)c(C=Nc2ccc(I)cc2)c1 | inactive
81 | S=C(NNC(=S)Nc1ccccc1)Nc1ccccc1 | 4.1 (active)
82 | CN(C)c1ccc(NC(=O)c2sc(=S)[nH]c2N)cc1 | -1.46
83 | COc1ccc(OC)c(/C=C/c2[nH]c(=O)[nH]c(=O)c2[N+](=O)[O-])c1 | 1.29
84 | O=[N+]([O-])c1ccc(Sc2nnnn2-c2ccccc2)c2cccnc12 | -73.2
85 | O=c1[nH]nc(CSCc2csc(-c3ccccc3)n2)[nH]1 | inactive
86 | O=[N+]([O-])c1cc(Br)cc(C=Nc2ccc(I)cc2)c1O | inactive
87 | O=C(N=Nc1c(O)[nH]c2ccccc12)c1cc(-c2ccco2)[nH]n1 | inactive
88 | OC[C@H]1O[C@@H](OC[C@H]2O[C@@H](O)[C@H](O)[C@@H](O)[C@@H]2O)[C@H](O)[C@@H](O)[C@@H]1O | -1.38
89 | CCC1CN2CCc3cc(OC)c(OC)cc3[C@@H]2C[C@@H]1C[C@H]1NCCc2cc(OC)c(OC)cc21 (stereo partly drawn) | -4.98
90 | Oc1ccc2ccccc2c1/C=N/c1nccs1 | active
91 | O=C(O)c1csc2c1CCCC2 | 2.51 (active)
92 | CCc1ccc(C2C(C#N)=C(N)OC3=C2C(=O)CCC3)s1 (stereo not drawn) | 1.35
93 | COc1ccc(NS(=O)(=O)c2ccc(N=Cc3cc(Br)cc(Br)c3O)cc2)nn1 | inactive
94 | CN1C(=O)C(=O)c2cc(Br)ccc21 | -1.19
95 | COc1ccc(OC)c(NS(=O)(=O)c2ccc(Cl)cc2)c1 | 1.33
96 | O=C(O)C(C(=O)O)C1C=CCC1 (stereo not drawn) | 1.13
97 | O=C1NC(=S)S/C1=C/c1ccc(-c2cccc(C(F)(F)F)c2)o1 | 1.1
98 | O=C(c1ccc(COc2ccc(I)cc2)o1)N1CCCC1 | -1.09
99 | CCCN(CCC)C(=O)C(=O)N(CCC)CCC | -1.09
100 | Cc1cc(C)n(C(=O)c2nn(C)cc2[N+](=O)[O-])n1 | 1.61
101 | CN1C(=O)/C(=C2\SC(=S)N(CCS(=O)(=O)O)C2=O)c2ccccc21 | 4.3 (active)
102 | O=C1CC(=O)N(c2ccc(Br)cc2)N1 | -1.32
103 | O=C(CSc1nc2ccccc2nc1SCC(=O)N1CCCCC1)N1CCCCC1 | -1.94
